The values that follow come from PubChem BioAssay (NCATS).

Several values for one entry are separate records, joined by “and”; a condition that tells them apart may be missing. Identical values can stand only once. Inconclusive results are not listed. Where a structure was tested more than once in an assay, its records may differ in their call. Activity calls are given as the source filed them. Calls follow the shape of the dose curve; as a rule, active = well fitted inhibition curve with a large enough effect; inconclusive = small, poorly fitted or top-dose-only effect; inactive = flat fitted curve, though single readings scatter. Where a SMILES comes first, the peptide text is derived from it. [ ]: non-standard residue; d: D form. pGlu = O=C1CC[C@@H](C(=O)O)N1; Thz = O=C(O)[C@@H]1CSCN1

The target in one experiment is Ubiquitin carboxyl-terminal hydrolase 1 (Homo sapiens) (UniProt O94782). Nature of the experiment: Inhibitors of USP1/UAF1: Pilot qHTS (AID 504865). Also: nearly all actives have a fitted effect of over 35% in size. Also: potency is read from the fitted curve at half-maximal effect.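 As to activity change, negative = inhibition: rhodamine fluorescence freed from ubiquitin-rhodamine substrate followed over time; top concentration of the series differs between compounds; % is scaled to controls: 0 for no effect and ±100 for the full control effect.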 Conditions: purified USP1/UAF1, Ub-rhodamine cleavage fluorescence; series mostly up to 114 µM; activity change, negative = inhibition: at the top concentration. The method, boiled down: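 Kinetic fluorescence assay: 1nM USP1/UAF1, 15 min compound preincubation, then 150nM Ub-Rho; 480/540 nm.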
Ubiquitin carboxyl-terminal hydrolase 1 (Homo sapiens), sequence (O94782 whole entry, looked up): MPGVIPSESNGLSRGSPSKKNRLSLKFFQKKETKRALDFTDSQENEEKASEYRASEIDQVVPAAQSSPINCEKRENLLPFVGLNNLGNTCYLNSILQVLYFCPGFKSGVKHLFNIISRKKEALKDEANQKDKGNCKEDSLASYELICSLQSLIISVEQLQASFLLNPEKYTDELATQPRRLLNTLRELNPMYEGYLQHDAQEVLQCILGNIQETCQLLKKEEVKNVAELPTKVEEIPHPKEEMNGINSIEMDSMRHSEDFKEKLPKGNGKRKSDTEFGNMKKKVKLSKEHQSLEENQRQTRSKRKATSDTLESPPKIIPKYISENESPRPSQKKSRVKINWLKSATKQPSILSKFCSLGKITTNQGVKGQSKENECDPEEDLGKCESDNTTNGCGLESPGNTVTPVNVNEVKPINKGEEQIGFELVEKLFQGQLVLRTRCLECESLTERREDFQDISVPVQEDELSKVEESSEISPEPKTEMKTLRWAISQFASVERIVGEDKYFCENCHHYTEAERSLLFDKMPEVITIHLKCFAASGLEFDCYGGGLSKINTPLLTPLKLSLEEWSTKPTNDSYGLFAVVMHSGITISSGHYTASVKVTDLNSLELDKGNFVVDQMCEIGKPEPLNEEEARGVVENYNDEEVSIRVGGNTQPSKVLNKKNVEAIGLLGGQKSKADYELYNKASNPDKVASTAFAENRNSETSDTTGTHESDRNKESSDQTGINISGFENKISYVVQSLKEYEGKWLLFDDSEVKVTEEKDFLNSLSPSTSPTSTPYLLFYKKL
On the technique in general: In qHTS, concentration-response curves come from the screen itself.
On to `C=CCCCCCCCCC(=O)O`, for which the “activity change, negative = inhibition” value was -7.85% (inactive).
Regarding `O=C1CN(/N=C/c2ccc(-c3ccc([N+](=O)[O-])cc3)o2)C(=O)N1`, the “activity change, negative = inhibition” value is -11.4% (inactive).
On the same count and under the same terms, the value for `CCOC(=O)c1ccccc1O` was 1.4% (inactive).
As for `O=C(O)COc1ccc(C(=O)c2cccs2)c(Cl)c1Cl`, the Potency entry was “inactive”.
On to `C=C(Nc1ccc(OCC)cc1)Nc1ccc(OCC)cc1`, for which the Potency result is “inactive”.
As for `Cc1cc(O)c2ccccc2c1O`, the “activity change, negative = inhibition” value was -8.68% (inactive).
With `CC1(C)S[C@@H]2[C@H](NC(=O)[C@H](NC(=O)N3CCN(S(C)(=O)=O)C3=O)c3ccccc3)C(=O)N2[C@H]1C(=O)O`, the “activity change, negative = inhibition” value was -7.71% (inactive).
Still for that read-out and setting: the value for `CCCOC(=O)c1ccc(O)cc1` was -5.74% (inactive).
The same measure, in the same setting: the value for `O=C1CC[C@@H](C(=O)N2CSC[C@H]2C(=O)O)N1` ([pGlu]-[Thz]-OH) was 0.0092% (inactive).
Still for that read-out and setting: the value for `Cc1[nH]cnc1CN1CCc2c(c3ccccc3n2C)C1=O` was -3.6% (inactive).
On to `CN(C)c1ccc(C(=C2C=CC(=[N+](C)C)C=C2)c2ccccc2)cc1`, for which the Potency is 50.1 µM (active).
As to `O=C(OCc1ccccc1)c1ccccc1`, the “activity change, negative = inhibition” value was -1.73% (inactive).
For the molecule `O=C(/C=C/c1ccccc1)NCCO`, the “activity change, negative = inhibition” value was -14.9% (inactive).
As for `O=C1CN(/N=C/c2ccc([N+](=O)[O-])o2)C(=O)N1`, the Potency entry is “inactive and 50.1 µM (active)”.
Consider `Cc1nc2ccccc2n1Cc1ccc(Cl)cc1`, for which the “activity change, negative = inhibition” value is -9.69% (inactive).
Turning to `CCCCC[C@H](O)/C=C/[C@@H]1[C@@H](C/C=C\CCCC(=O)O)[C@@H](O)C[C@H]1O`, the “activity change, negative = inhibition” value is -5.39% (inactive).
`CCCSc1ccc2nc(NC(=O)OC)[nH]c2c1`: the “activity change, negative = inhibition” value was 11.1% [at 54.9 µM] (inactive).
Turning to `C[S+](CC[C@H](N)C(=O)O)C[C@H]1O[C@@H](n2cnc3c(N)ncnc32)[C@H](O)[C@@H]1O` (stereo partly specified), the “activity change, negative = inhibition” value is -4.99% (inactive).
As to `Oc1c(Br)cc(Br)c2cccnc12`, the “activity change, negative = inhibition” value was -10.9% (inactive).
Same read-out and setting: the value for `O=C(CCN1CCN(CCO)CC1)N1c2ccccc2Sc2ccc(C(F)(F)F)cc21` was -2.85% (inactive); that for `CCCCCC[C@@H](O)C/C=C\CCCCCCCC(=O)O` was -6.79% (inactive).
`S=c1[nH]c2ccccc2s1`: the “activity change, negative = inhibition” value is -5.07% (inactive).
For `O=C(O)c1ccccc1Nc1cccc(C(F)(F)F)c1`, the Potency entry was “inactive”.
Take `CCCCCCCCCCCCCCCCCC(=O)O`: the “activity change, negative = inhibition” value was -0.87% (inactive).
As to `CC1(C)[C@@H](O)CC[C@]2(C)[C@H]3C(=O)C=C4[C@@H]5C[C@@](C)(C(=O)O)CC[C@]5(C)CC[C@@]4(C)[C@]3(C)CC[C@@H]12`, the “activity change, negative = inhibition” value was -5.66% (inactive).
As for `N=C(N)N`, the “activity change, negative = inhibition” value was -6.42% (inactive).
As to `Nc1ccc(O)c(C(=O)O)c1`, the Potency was 39.8 µM (active) and 11.2 µM (active).
Consider `COc1cc2c3cc1Oc1cc(ccc1O)C[C@@H]1c4c(cc(OC)c(O)c4Oc4ccc(cc4)C[C@@H]3N(C)CC2)CC[N+]1(C)C`, for which the “activity change, negative = inhibition” value is 0.411% (inactive).
Turning to `O=C(O)[C@H](O)[C@@H](O)[C@H](O)[C@H](O)CO`, the “activity change, negative = inhibition” value was 0.42% (inactive).
With `CC(C(=O)O)c1ccc(C(=O)c2cccs2)cc1` (stereo unspecified), the “activity change, negative = inhibition” value is -8.21% (inactive).
On to `CCCC(=O)OC[C@@H](OC(=O)CCC)[C@@H](OC(=O)CCC)[C@H](Cn1c2nc(=O)[nH]c(=O)c-2nc2cc(C)c(C)cc21)OC(=O)CCC`, for which the Potency was 39.8 µM (active).
For `CN1[C@@H]2CC[C@H]1CC(OC(c1ccccc1)c1ccccc1)C2` (stereo partly specified), the Potency result is “inactive”.
For `CCCCCCCCCCCCCCCC(=O)OC(C)C`, the “activity change, negative = inhibition” value was -5.9% (inactive).

The target in a further experiment is DNA dC->dU-editing enzyme APOBEC-3G (Homo sapiens) (UniProt Q9HC16). Nature of the experiment: qHTS for inhibitors of Vif-A3G interactions: Validation (AID 588379). Also: 0% is about no effect. Particulars: Vif-A3G protein interaction assay; series mostly up to 46.1 µM; activity change, negative = inhibition: at the top concentration. Put shortly: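 HeLa cells stably expressing Vif and A3G-eYFP, 700 cells/well, incubated overnight at 37 deg C, then exposed to compound overnight at 37 deg C. Inhibition of Vif-mediated degradation read as increased yellow fluorescence (Ex 488/Em 500-530) by laser-scanning cytometry.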
DNA dC->dU-editing enzyme APOBEC-3G (Homo sapiens), sequence (Q9HC16 whole entry, looked up): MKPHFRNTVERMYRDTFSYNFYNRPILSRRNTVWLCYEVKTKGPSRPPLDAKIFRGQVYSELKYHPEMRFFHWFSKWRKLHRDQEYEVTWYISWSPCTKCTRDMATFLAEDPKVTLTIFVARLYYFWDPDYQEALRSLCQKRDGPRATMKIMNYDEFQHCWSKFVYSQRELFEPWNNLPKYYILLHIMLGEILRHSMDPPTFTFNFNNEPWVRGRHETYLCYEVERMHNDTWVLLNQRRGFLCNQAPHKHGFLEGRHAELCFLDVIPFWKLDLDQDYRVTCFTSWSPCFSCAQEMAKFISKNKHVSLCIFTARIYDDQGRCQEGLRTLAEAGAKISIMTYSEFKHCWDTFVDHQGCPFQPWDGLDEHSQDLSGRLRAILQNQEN
Take `N[C@H](CCCP(=O)(O)O)C(=O)O`: the Potency result is “inactive”.
With `CN1[C@@H]2CC[C@H]1CC(OC(=O)C(CO)c1ccccc1)C2` (stereo partly specified), the “activity change, negative = inhibition” value is 2.47% (inactive).
With `COc1cc(CNC(=O)CCCC/C=C/C(C)C)ccc1O`, the “activity change, negative = inhibition” value is -2.07% (inactive).
